12-hLO inh = 12-hLO (ALOX12) enzyme inhibition; purified 12-hLO, xylenol orange hydroperoxide absorbance; P18054; hit rate 0.12% among 150,000; Potency, µM (titrated, usually from 57.1 µM), for the others: at the highest dose activity change, negative = inhibition, most hits filed as inhibitors; active = well fitted inhibition curve with a large enough effect; inconclusive = small, poorly fitted or top-dose-only effect; note: potency is the fitted concentration of half-maximal effect; nearly all actives have a fitted effect of over 55% in size
Target sequence (P18054 whole entry, looked up): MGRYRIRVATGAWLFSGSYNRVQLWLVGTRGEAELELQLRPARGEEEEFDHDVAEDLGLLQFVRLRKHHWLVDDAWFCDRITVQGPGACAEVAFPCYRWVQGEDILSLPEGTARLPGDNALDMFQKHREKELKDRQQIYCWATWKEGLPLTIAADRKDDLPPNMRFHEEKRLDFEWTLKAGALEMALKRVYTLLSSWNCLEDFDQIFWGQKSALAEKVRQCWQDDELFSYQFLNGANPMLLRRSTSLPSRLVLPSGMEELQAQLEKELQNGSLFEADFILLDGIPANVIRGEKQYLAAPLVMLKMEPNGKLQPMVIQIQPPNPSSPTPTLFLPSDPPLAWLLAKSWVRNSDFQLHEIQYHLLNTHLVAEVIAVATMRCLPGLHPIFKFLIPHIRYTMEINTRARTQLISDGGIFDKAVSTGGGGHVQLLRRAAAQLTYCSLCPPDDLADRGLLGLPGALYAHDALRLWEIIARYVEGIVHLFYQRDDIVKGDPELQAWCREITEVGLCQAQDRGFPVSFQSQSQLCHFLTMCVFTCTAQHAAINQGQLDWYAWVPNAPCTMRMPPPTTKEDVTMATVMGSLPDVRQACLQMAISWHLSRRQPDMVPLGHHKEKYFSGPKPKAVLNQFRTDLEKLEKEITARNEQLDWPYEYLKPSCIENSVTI
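Purified human 12hLO (150 nM final) was preincubated with compounds for 15 min at room temperature in 25 mM Hepes pH 7.0, 0.01% Triton X-100, then reacted with 40 uM arachidonic acid for 30 min. Hydroperoxide was detected with ferrous iron/xylenol orange.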
Lamin A splicing = modulators of lamin A splicing | HeLa LMNA splicing GFP/RFP minigene ratio, 48 h | hit rate 0.01% among 200,000 | AID 1487 | Potency, µM (top dose mostly 46.1 µM), inactives show at the highest dose ratio change, negative = inhibition, actives largely listed as inhibitors; active = well fitted inhibition curve with a large enough effect in the signal ratio, with a control signal flat, not every such curve was filed as active; inconclusive = small, poorly fitted or top-dose-only effect, or effect the other way, or a change in a side signal; the % refers to the signal ratio; note: potency is the fitted concentration of half-maximal effect
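S3 HeLa stable clones carrying a lamin A-EGFP splicing minigene plus DsRed2 were seeded at 600 cells/well in Opti-MEM with 2% FBS, pin-dosed and incubated 48 h at 37°C. Acumen cytometry (488 nm) gave the GFP/RFP total-intensity ratio.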
PNC assembly inh = blocks assembly of the perinucleolar compartment | activity change (PNC), negative = inhibition, % at 10 µM | hit rate 3.1% among 140,000 | AID 2417 | PC3M PTB-GFP, PNC prevalence imaging, 16 h; stronger effect = lower value;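 active = readout at or below -70, meaning at least 70% loss of cells showing the perinucleolar compartment, a nuclear body marking cancer cells; inconclusive = readout between -30 and a set limit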;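 note: plate controls were DMSO wells for no effect and camptothecin positive control wells for full effect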
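PC3M cells stably expressing PTB-GFP, 750–1000 cells/well, treated 16 h at 37 °C with compound (23 nl of library stock), in duplicate. After paraformaldehyde fixation and Hoechst stain, imaged at 20x; PNC prevalence scored by image analysis.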
ALDH1A1 inh = ALDH1A1 (human) enzyme inhibition. hit rate 7.3% among 220,000. Purified ALDH1A1, NADH fluorescence, propionaldehyde substrate. AID 1030. Potency, µM (top dose mostly 75.3 µM), for inactives: at the top dose activity, negative = inhibition, hits mostly inhibitors;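 note: potency is the fitted concentration of half-maximal effect; plate controls were no enzyme wells and a reference inhibitor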
HPGD inh = blocks human HPGD enzyme activity. P15428. purified HPGD, NADH fluorescence kinetic, PGE2 substrate. Potency, µM, for the others: top-dose activity change, negative = inhibition, actives largely listed as inhibitors. hit rate 4.3% among 150,000. AID 894; note: potency is the fitted concentration of half-maximal effect
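20 nM HPGD preincubated 15 min at room temperature with compound in 50 mM Tris-HCl pH 8, 0.01% Tween 20. Started with 1 mM NAD+ and 30 uM prostaglandin E2; NADH fluorescence (360/450 nm) read 5 times over 30-s intervals, last minus first.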
* hit, by the source's call; ? = inconclusive; nt = not tested or not shown; [ ] = dose if it differs, or a comment. In the library only some 10% were active in any assay of this set; here they are far more common. Unless noted, calls come from the whole dose curve; as a rule, active = well fitted inhibition curve with a large enough effect (not every such curve was filed as active); inconclusive = small, poorly fitted or top-dose-only effect, or another doubt; inactive = no such curve, though single readings can be large or run the other way. Unless noted, % is set by controls: 0 for no effect and ±100 for the full control effect.

SMILES	12-hLO inh	Lamin A splicing	PNC assembly inh	ALDH1A1 inh	HPGD inh
COC(=O)c1ccccc1Nc1cc(C)nc2nc(C)nn12	-4.5%	3.8%	25.0	22.3%	1µM*
COCCn1c(=O)c(-c2ccc(OC)cc2)nc2cnc(N3CCNCC3)nc21	-0.6%	nt	nt	?	?
CC1CN(C(=O)N2CCC(C(=O)NCCC3=CCCCC3)CC2)c2cc(Cl)ccc2O1 (stereo unspecified)	nt	-17.6%[46 µM]	nt	nt	nt
CCOC(=O)CC(NC(=O)c1cc2cccc(OC)c2oc1=O)c1cccc([N+](=O)[O-])c1 (stereo unspecified)	-0.1%	-8.0%	0.7	22.4µM*	?
CCOC(=O)c1c(NC(=O)c2ccc(S(=O)(=O)N(CC(C)C)CC(C)C)cc2)sc2c1CCN(CC)C2	nt	11.0%[46 µM]	nt	nt	nt
CCOC(=O)c1c(/N=C/c2cc(OC)cc([N+](=O)[O-])c2O)sc(C)c1C	-2.9%	-18.0%	-6.5	31.6µM*	-13.8%
CC1(C)CCC(NC(=O)[C@@H](N)CCC(=O)O)CC1	nt	?	nt	4.9%	-3.6%
Clc1nc(-c2cccnc2)nc2scc(-c3ccccc3)c12	-0.2%	?	2.1	?	20µM*
O=C(O)CSc1ccc2ccccc2n1	5.1%	-5.7%	?	-58.0%	-17.9%
CNCCNS(=O)(=O)c1cccc2cnccc12	-2.3%	?	nt	-3.3%	-9.0%
CCCC12CN3CCN(CC(C3)/C1=N\NC(=O)c1ccc(C(C)(C)C)cc1)C2	2.2%	-11.7%	-26.2	31.6µM*	1.0%
c1cn(-c2ccnc(-c3ccc4c(c3)OCO4)n2)cn1	nt	5.1%	nt	?	nt
Cc1ccc(C(=O)Nc2cccc(Oc3ccccc3)c2)o1	0.5%	?	24.1	0.4%	20µM*
N#CC1=C2N=C(N)c3c(sc4c3CCCCC4)N2C2=C(C(=O)CCC2)C1c1ccccc1 (stereo unspecified)	-15.1%	29.0%	16.8	5.01µM*	-9.6%
O=C1c2ccccc2-c2onc3ccc(N4CCCC4)c1c23	nt	nt	nt	22.4µM*	nt
COc1ccc(C(C#N)N2CCCCC2)cc1OC (stereo unspecified)	3.7%	-0.8%	10.3	?	-10.5%
CCN(CC)c1ncccc1C(=O)NCc1cccs1	4.6%	4.1%	26.4	3.4%	-3.8%
CC(C)(C)n1nnnc1CN1CCSCC1	5.3%	-5.7%	11.5	25.1µM*	-2.2%
COc1cc(/C=N/NC(=O)c2cc(-c3ccco3)nc3ccccc23)cc(OC)c1O	nt	-7.6%[46 µM]	nt	22.4µM*	nt
COc1ccc(-c2ccc(-c3cc(=O)oc4c(C(C)C)ccc(C)c34)cc2)cc1	-1.2%[0.00818 µM]	nt	nt	-0.6%	-9.7%
COc1ccc(N=C2SC(C(=O)N3CCN(c4ccc([N+](=O)[O-])cc4)CC3)CC(=O)N2C)cc1 (stereo unspecified)	nt	?	nt	10µM*	nt
CCc1nn2c(=O)cc(COC(=O)C3CCCCC3)nc2s1	nt	9.6%[46 µM]	nt	nt	nt
Cc1cc(NC(=O)CSc2nncn2N)no1	nt	nt	nt	0.2%	nt
COc1ccccc1CNC(=O)c1ccc(CNc2c(N3CCCC3)c(=O)c2=O)cc1	1.6%	-11.9%	25.3	3.2%	-28.9%
FC(F)(F)c1ccccc1-c1nc(NCCN2CCOCC2)c2ccccc2n1	nt	3.3%	nt	13.9%	nt
SMILES	12-hLO inh	Lamin A splicing	PNC assembly inh	ALDH1A1 inh	HPGD inh
CC1CN(c2ccc(Oc3ccccc3)cc2)c2nc3c(c(=O)[nH]c(=O)n3C)n2C1 (stereo unspecified)	-1.0%	5.9%	40.2	-4.7%	35.5µM*
Cn1cccc1C(=O)N1CCC2(CCCN(C(=O)Nc3ccccc3)C2)CC1	2.2%	nt	nt	-5.1%	-1.8%
Cc1sc(NC(=O)c2ccccc2F)c(CN2CCCCC2)c1C	-1.2%	-1.6%	?	3.3%	-17.3%
CC(C)CN1CCc2nc(N3CCN(c4ncccn4)CC3)ncc2C1	nt	22.5%[46 µM]	nt	nt	nt
COCCN(C(=O)CNC(=O)c1ccco1)C(C(=O)NC1CCCC1)c1cccs1 (stereo unspecified)	0.6%	-0.7%	-100.0*	5.8%	-18.0%
CCC(=O)N1CCc2cc(CNC(=O)c3ccccc3C)ccc21	nt	1.2%[46 µM]	nt	nt	nt
Cc1onc(-c2ccccc2)c1C(=O)NC(=S)NNC(=O)c1ccncc1	-0.5%	-21.5%	-14.2	17.8µM*	-21.5%
CCOC(=O)CSc1nc(-c2ccc(OC)cc2)ns1	-1.6%	-3.0%	?	25.1µM*	35.5µM*
CCN(C(=O)CCC(=O)N(CC)c1ccccc1)c1ccccc1	7.6%	9.5%	20.4	4.1%	-12.6%
CC(C)c1cc(NC(=O)CCl)on1	nt	?	nt	1.58µM*	nt
O=C(CSc1nnc(-c2cccs2)n1-c1ccccc1)N1CCCC1	-3.2%	6.2%	22.0	?	25.1µM*
CCOc1ccccc1NC=C1C(=O)OC(C)(C)OC1=O	-0.2%	16.2%	60.6	2.24µM*	-23.6%
O=C(O)c1cc(S(=O)(=O)Nc2cccc(F)c2)ccc1Cl	-4.4%	nt	nt	6.8%	-10.2%
CCN1CCC(=NNC(=O)c2ccco2)CC1	3.2%	-4.3%	-24.7	?	-14.3%
COc1ccc(-c2csc(Nc3ccc(C)cn3)n2)cc1	nt	nt	nt	23.8µM*	nt
CCN1CC2([N+](=O)[O-])CC=C(OC)C([N+](=O)[O-])(C1)C2 (stereo unspecified)	-3.3%	-1.2%	1.8	-6.1%	-1.8%
CCN(CC)c1ccc(NC(=O)COc2ccccc2C#N)cc1S(=O)(=O)Nc1ccccc1OC	15.6%	10.9%	-18.7	-8.9%	3.55µM*
CCOC(=O)c1c(NC(=O)CN2CCN(C(=O)c3ccco3)CC2)sc(C(N)=O)c1C	nt	nt	nt	-2.7%	nt
COCCN(C(=O)c1cc(OC)c(OC)c(OC)c1)c1c(N)n(Cc2ccccc2)c(=O)[nH]c1=O	nt	nt	nt	9.2%	nt
O=C1CN(C(=O)CNCc2ccc(Cl)cc2)c2ccccc2N1	nt	nt	nt	12.6µM*	nt
Cc1noc(C)c1-c1cc(NCc2ccccc2)ncn1	2.5%	-8.0%	nt	5.4%	-18.3%
O=C(O)CCCC(=O)Nc1ccc(C(=O)N2CCCCC2)cc1	-2.6%	-1.8%	-15.8	8.8%	2.24µM*
COc1ccc(C(=O)NCC2CCCO2)cc1 (stereo unspecified)	9.8%	-12.6%	22.0	6.4%	12.6µM*
O=c1[nH]c(-c2ccc(Cl)cc2)cs1	nt	-22.4%[46 µM]	nt	?	nt
Cc1cc(C(F)(F)F)nn1CC(=O)Nc1cccnc1	-5.5%	1.3%	-9.8	11.1%	-16.4%
Cc1nn(CC(=O)NCc2ccc(N(C)C)cc2)c(=O)c2c(C)n(-c3ccc(Cl)cc3)nc12	nt	-12.7%[46 µM]	nt	nt	nt

Screening data from PubChem BioAssay.
